# Laboratory results taken from PMC13423814.
# Key:
# [1] = biological target: 26S proteasome non-ATPase regulatory subunit 5 (UniProt Q16401)
# [2] = biological target: Histone H2B type 1-L (UniProt Q99880)
# [3] = biological target: Large ribosomal subunit protein eL28 (UniProt P46779)
# [4] = biological target: Twinfilin-1 (UniProt Q12792)
# [5] = biological target: Heterochromatin protein 1-binding protein 3 (UniProt Q5SSJ5)
# Chain of 26S proteasome non-ATPase regulatory subunit 5 (Q16401 whole entry): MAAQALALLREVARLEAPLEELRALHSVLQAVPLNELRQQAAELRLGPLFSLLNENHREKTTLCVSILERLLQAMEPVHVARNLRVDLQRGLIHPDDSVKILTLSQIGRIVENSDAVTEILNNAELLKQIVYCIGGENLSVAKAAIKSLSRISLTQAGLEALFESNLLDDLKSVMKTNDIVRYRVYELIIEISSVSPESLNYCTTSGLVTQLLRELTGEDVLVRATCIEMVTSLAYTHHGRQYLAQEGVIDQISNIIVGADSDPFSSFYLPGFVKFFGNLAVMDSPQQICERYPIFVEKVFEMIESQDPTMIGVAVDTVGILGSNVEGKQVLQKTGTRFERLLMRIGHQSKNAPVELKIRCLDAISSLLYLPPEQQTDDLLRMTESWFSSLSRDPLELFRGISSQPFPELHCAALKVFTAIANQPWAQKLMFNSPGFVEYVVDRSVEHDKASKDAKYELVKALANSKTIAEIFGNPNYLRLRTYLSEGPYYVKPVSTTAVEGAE
# Chain of 26S proteasome regulatory subunit 4, P62191 (P62191 whole entry): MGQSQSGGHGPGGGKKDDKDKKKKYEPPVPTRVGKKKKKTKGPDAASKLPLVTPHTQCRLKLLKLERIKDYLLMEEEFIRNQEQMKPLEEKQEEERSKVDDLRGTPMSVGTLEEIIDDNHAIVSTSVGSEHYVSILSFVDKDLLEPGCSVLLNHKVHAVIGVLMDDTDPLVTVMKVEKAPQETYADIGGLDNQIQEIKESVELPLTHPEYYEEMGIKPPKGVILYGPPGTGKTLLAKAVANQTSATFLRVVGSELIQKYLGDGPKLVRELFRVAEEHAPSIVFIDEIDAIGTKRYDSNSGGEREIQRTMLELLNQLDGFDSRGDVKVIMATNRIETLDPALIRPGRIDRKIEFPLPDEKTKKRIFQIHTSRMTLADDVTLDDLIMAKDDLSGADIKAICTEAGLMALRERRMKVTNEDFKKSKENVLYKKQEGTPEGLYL
# Chain of Histone H2A.V, Q71UI9 (Q71UI9 whole entry): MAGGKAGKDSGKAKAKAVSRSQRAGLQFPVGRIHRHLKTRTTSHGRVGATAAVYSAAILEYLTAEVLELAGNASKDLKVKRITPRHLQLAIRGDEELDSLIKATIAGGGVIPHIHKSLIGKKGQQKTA
substance,measurement,setting,value
"26S proteasome regulatory subunit 4, P62191",listed as a hit,[1],yes
"Histone H2A.V, Q71UI9",listed as a hit,[2],yes
"Calmodulin-3, P0DP25",listed as a hit,[3],yes
"Actin, cytoplasmic 1, P60709",listed as a hit,[4],yes
"Histone H4, P62805",listed as a hit,[5],yes
